From ChEMBL document CHEMBL3988442, “University of Dundee, Small-Polar-MMV Screening Library” (2021)
The whole screen tested about 66,000 compounds, of which about 960 (1.5%) showed an effect of 50% or more. What follows is part of a selection rich in strong results, with near analogues and random picks from the rest.

Test system: Trypanosoma brucei
Experiment: Trypanosoma brucei 72 hour study
Type: functional, organism-based
Parameters: scale not given: in the data most compounds retested in dose-response had high values

Compound: COC(=O)c1ccc(N2CCN(C(=O)C3CCC3)C(C)C2)cc1 (configuration not stated)
- Percent Effect (30 µM, 30.03 µM): 50.56%

Compound: COC(=O)c1ccc(N2CCN(C(=O)c3ccco3)C(C)C2)cc1 (configuration not stated)
- Percent Effect (30.3 µM, […]): 90.39%

Compound: COC(=O)c1ccc(N2CCN(C(=O)C3CC3)C(C)C2)cc1 (configuration not stated)
- Percent Effect (30 µM, 30.03 µM): -2.442%

Compound: COC(=O)c1ccc(N2CCN(C(=O)c3ccncc3)C(C)C2)cc1 (configuration not stated)
- Percent Effect (30 µM, 30.03 µM): 41.83%

Compound: COC(=O)c1ccc(N2CCN(C(=O)c3cc(C)no3)C(C)C2)cc1 (configuration not stated)
- Percent Effect (30.3 µM, […]): 29.28%

Compound: Cl.Nc1nc(Nc2ccccc2)cc(N2CCNCC2)n1
- Percent Effect (30.3 µM, […]): -11.41%
- Percent Effect (10 mM, 10 mM as filed; unlikely as a test dose): -70.99%

Compound: Cn1cccc1C(=O)N1CCN(CC2CC2)c2ncccc2C1
- Percent Effect (30 µM, 30.03 µM): 57.2%

Compound: CN1CCN(C(=O)c2cccn2C)Cc2cccnc21
- Percent Effect (30.3 µM, […]): -5.91%

Compound: O=C(c1cccs1)N1CCN(CC2CC2)c2ncccc2C1
- Percent Effect (30 µM, 30.03 µM): -33.24%

Compound: Cc1nc(C(=O)NS(=O)(=O)c2cccc(C#N)c2)cs1
- Percent Effect (30.3 µM, […]): 2.101%

Compound: COCC1c2c(cnn2CC2CC2)CCN1Cc1ccc(C)o1.O=C(O)C(F)(F)F.O=C(O)C(F)(F)F (configuration not stated)
- Percent Effect (30.3 µM, […]): -1.349%

Compound: CCOC1CCN(C(=O)NCCc2ccn(-c3ccccc3)n2)CC1
- Percent Effect (10 µM): -34.62%

Compound: O=C(NCC1CCCN(C(=O)NCCc2ccccc2)C1)c1ccco1 (configuration not stated)
- Percent Effect (30.3 µM, […]): 15.56%

Compound: O=C(NCCC1Cc2ccccc2C1)N1CCCC(O)C1 (configuration not stated)
- Percent Effect (30.3 µM, […]): -66.43%

Compound: O=C(NCCc1ccn(-c2ccccc2)n1)N1CCCC(O)C1 (configuration not stated)
- Percent Effect (10 µM): 103.1%

Compound: O=C(NCc1nn(-c2ccccc2)c2c1CCC2)N1CCCC(O)C1 (configuration not stated)
- Percent Effect (10 µM): -55.19%

Compound: COc1ccccc1CNC(=O)N1CCCC(CO)C1 (configuration not stated)
- Percent Effect (30 µM, 30.03 µM): -45.66%

Compound: O=C(NCCc1ccn(-c2ccccc2)n1)N1CCCC(CO)C1 (configuration not stated)
- Percent Effect (10 µM): 104%

Compound: CCOC1CCCN(C(=O)c2nn(-c3ccccc3F)cc2O)C1 (configuration not stated)
- Percent Effect (30.3 µM, […]): -12.09%

Compound: CCOC1CCCN(C(=O)NCCc2ccn(-c3ccccc3)n2)C1 (configuration not stated)
- Percent Effect (30 µM, 30.03 µM): 99.66%

Compound: CSc1ccccc1C(=O)N1C[C@H]2CC[C@@H]1CN(C(=O)N(C)C)C2
- Percent Effect (30 µM, 30.03 µM): -19.87%

Compound: O=C(O)C(F)(F)F.O=C([C@H]1CC[C@@H]2[C@@H](CCN2C2CCCC2)O1)N1CCOCC1
- Percent Effect (30.3 µM, […]): 3.599%

Compound: Cc1ccc(CN2CCC3(CCC3NC(=O)c3ccn(C)c3)CC2)s1.O=C(O)C(F)(F)F (configuration not stated)
- Percent Effect (30 µM, 30.03 µM): -8.436%

Compound: COc1c(CNCCNC(=O)c2ccccc2)c(C)nn1C.Cl
- Percent Effect (30.3 µM, […]): -11.06%

Compound: CCN(C)S(=O)(=O)NCC(O)c1c(Cl)cccc1Cl (configuration not stated)
- Percent Effect (30 µM, 30.03 µM): -61.52%

Compound: Cc1ccccc1N1CCN(C(=O)c2cscn2)C(C)C1 (configuration not stated)
- Percent Effect (30.3 µM, […]): -44.71%

Compound: Cc1ccccc1N1CCN(C(=O)c2ccc[nH]2)C(C)C1 (configuration not stated)
- Percent Effect (30 µM, 30.03 µM): 53.58%

Compound: CSc1ncc(C(=O)N2CCN(c3ccccc3C)CC2C)cn1 (configuration not stated)
- Percent Effect (30.3 µM, […]): -20.66%

Compound: CNc1cc(C(=O)NCCC2=CSC3=NCCCN23)ccn1
- Percent Effect (30.3 µM, […]): 4.45%

Compound: Cc1cc(C)n(CC2CCCCN2C(=O)c2ccc3c(c2)COC3)n1 (configuration not stated)
- Percent Effect (10 µM): -3.538%
- Percent Effect (30.3 µM, […]): 12.9%

Compound: O=C(CN1CCC(c2cc(=O)n3c(n2)CCCCC3)C1)N1CCCCC1.O=C(O)CC(O)(CC(=O)O)C(=O)O (configuration not stated)
- Percent Effect (30.3 µM, […]): -90.53%

Compound: CC1(C)Cc2c(cnn2-c2cccc(F)c2)C(NC2CCSCC2)C1 (configuration not stated)
- Percent Effect (30 µM, 30.03 µM): 99.5%

Compound: Cc1nn(-c2ccccc2)c(C)c1CNC(=O)NC1CC1
- Percent Effect (30 µM, 30.03 µM): -13.2%

Compound: CCC(Nc1nnnn1-c1ccccc1)C(=O)NC1CCSCC1 (configuration not stated)
- Percent Effect (30 µM, 30.03 µM): -25.42%

Compound: CC(=O)NC1CC(C)(C)Cc2c1cnn2-c1cccc(F)c1 (configuration not stated)
- Percent Effect (30 µM, 30.03 µM): -59.29%

Compound: CS(=O)(=O)NC(=O)c1nnn(-c2cccc(F)c2)c1C1CC1
- Percent Effect (30.3 µM, […]): -19.55%

Compound: CC1(C)Cc2c(cnn2-c2ccccc2)C(NC2CCSCC2)C1 (configuration not stated)
- Percent Effect (30 µM, 30.03 µM): 82.22%

Compound: O=C(O)C(F)(F)F.O=C(O)C(F)(F)F.c1ccc(CN2CC[C@@H]3O[C@@H](COCC4CCOCC4)CC[C@@H]32)nc1
- Percent Effect (30 µM, 30.03 µM): 11.6%

Compound: Nc1ccnc(N2C[C@@H]3CC[C@H](C2)N(CC2CCC2)C3=O)n1
- Percent Effect (30 µM, 30.03 µM): -6.843%

Compound: COc1ncccc1CN1CC[C@]2(C[C@@H](OCc3ccccn3)CO2)C1.O=C(O)C(F)(F)F.O=C(O)C(F)(F)F.O=C(O)C(F)(F)F
- Percent Effect (30 µM, 30.03 µM): 2.267%

Compound: CCSc1ccc(C(=O)N2CC[C@](O)(CC)[C@H](O)C2)s1
- Percent Effect (30.3 µM, […]): -1.451%

Compound: COc1ccc(NC(=O)c2cnc(C3CCN(C)CC3)nc2C)cc1
- Percent Effect (30.3 µM, […]): -7.704%

Compound: CN(C)c1ccc(CNC2=NCCCN2)cc1.I
- Percent Effect (30.3 µM, […]): 99.22%

Compound: COc1cccc(CN2CCCCC2c2n[nH]cc2-c2cc(C)no2)c1.Cl (configuration not stated)
- Percent Effect (30.3 µM, […]): 52.03%

Compound: O=C(c1cccnc1)N1CCC(Oc2cccc(C(F)(F)F)c2)CC1
- Percent Effect (30.3 µM, […]): 6.021%

Compound: Cc1cc2occ(CC(=O)N3CCC4(CCCN(C)C4=O)C3)c2cc1Cl (configuration not stated)
- Percent Effect (30.3 µM, […]): 2.516%

Compound: O=C(O)C(F)(F)F.O=C(c1ncccn1)N1C[C@H]2CCC[C@@]2(COCc2ccncc2)C1
- Percent Effect (30 µM, 30.03 µM): 14.62%

Compound: OC1(CN2CCC(Oc3cccc(C(F)(F)F)c3)CC2)CCNC1 (configuration not stated)
- Percent Effect (30 µM, 30.03 µM): 92%

Compound: CNc1oc(-c2ccc(S(=O)(=O)N(C)C)o2)nc1C#N
- Percent Effect (30 µM, 30.03 µM): -28.85%

Compound: COc1cc(C(=O)NCC2(N(C)C)CCN(C)CC2)c2ccccc2n1
- Percent Effect (30.3 µM, […]): -18.58%
